Tests used:
Format in all cases: functional
Plasmodium falciparum [1] = assay: GSK_TCMDC: Inhibition of Plasmodium falciparum 3D7 in whole red blood cells, using parasite LDH activity as an index of growth. Test compounds present at 2uM
Plasmodium falciparum [2] = assay: GSK_TCMDC: Inhibition of Plasmodium falciparum Dd2 in whole red blood cells, using parasite LDH activity as an index of growth. Test compounds present at 2uM
HepG2 = assay: GSK_TCMDC: Percent inhibition of human HepG2 cell line. Test compounds present at 10uM.

Nc1nc(N)c2cc(NS(=O)(=O)c3ccc(-c4ccccc4)cc3)ccc2n1
Inhibition (Plasmodium falciparum [1]): 100%
Inhibition (Plasmodium falciparum [2]): 54%
Inhibition (HepG2): 7%

CNc1ccc(CNCc2cccc(-c3ccc(-c4nc5ccccc5[nH]4)cc3)c2)cc1.O=C(O)C(F)(F)F
Inhibition (Plasmodium falciparum [1]): 100%
Inhibition (Plasmodium falciparum [2]): 80%
Inhibition (HepG2): 18%

CC(C)CNCc1ccc(-c2ccccc2CN(C(=O)NCCc2ccccc2)C2CCN(Cc3ccccc3)CC2)cc1.O=C(O)C(F)(F)F
Inhibition (Plasmodium falciparum [1]): 98%
Inhibition (Plasmodium falciparum [2]): 94%
Inhibition (HepG2): 89%

CC(=O)Nc1ccc(CNCCc2ccc(NC(=O)c3cc(Cl)cc(Cl)c3)cc2)cc1
Inhibition (Plasmodium falciparum [1]): 100%
Inhibition (Plasmodium falciparum [2]): 31%
Inhibition (HepG2): 10%

CC(C)[C@@H](C(=O)NCc1cccc(C(F)(F)F)c1)N1C(=O)CCC1C(=O)Nc1ccc([N+](=O)[O-])cc1 (some centres not stated)
Inhibition (Plasmodium falciparum [1]): 94%
Inhibition (Plasmodium falciparum [2]): 2%
Inhibition (HepG2): 0%

Cc1cccc2nc(-c3ccc(-c4cccc(CNCCc5ccncc5)c4)cc3)[nH]c12.O=C(O)C(F)(F)F
Inhibition (Plasmodium falciparum [1]): 100%
Inhibition (Plasmodium falciparum [2]): 95%
Inhibition (HepG2): 28%

COc1ccc2ncc(C#N)c(CCN3CCC(NCc4ccc5c(c4)NC(=O)CO5)CC3)c2c1.Cl
Inhibition (Plasmodium falciparum [1]): 99%
Inhibition (Plasmodium falciparum [2]): 43%
Inhibition (HepG2): 25%

CCc1ccc(CN(Cc2ccc(C)cc2)Cc2ccc(NC(C)=O)cc2)cc1
Inhibition (Plasmodium falciparum [1]): 89%
Inhibition (Plasmodium falciparum [2]): 79%
Inhibition (HepG2): 6%

CN1CCN(c2cc(-c3cccnc3)nc(-c3ccncc3)n2)CC1
Inhibition (Plasmodium falciparum [1]): 100%
Inhibition (Plasmodium falciparum [2]): 89%
Inhibition (HepG2): 11%

Nc1ncc(-c2ccc3nccc(-c4ccncc4)c3c2)cc1S(=O)(=O)N1CCOCC1
Inhibition (Plasmodium falciparum [1]): 100%
Inhibition (Plasmodium falciparum [2]): 99%
Inhibition (HepG2): 39%

CC(C)CC(=O)N1CCNC[C@@H]1C(=O)NC1CC1.O=C(O)C(F)(F)F
Inhibition (Plasmodium falciparum [1]): 82%
Inhibition (Plasmodium falciparum [2]): 0%
Inhibition (HepG2): 0%

CCOc1ccc(C(=O)Nc2cc(Br)c3c(c2)CNCC3)cc1Cl.Cl
Inhibition (Plasmodium falciparum [1]): 92%
Inhibition (Plasmodium falciparum [2]): 8%
Inhibition (HepG2): 13%

O=C(NC1CCN(CC2(c3ccccc3F)CCCC2)CC1)c1cc[nH]n1
Inhibition (Plasmodium falciparum [1]): 93%
Inhibition (Plasmodium falciparum [2]): 91%
Inhibition (HepG2): 0%

Cc1cccc2nc(-c3cccc(-c4ccc(NC(=O)C5CCCO5)cc4)c3)[nH]c12 (configuration not stated)
Inhibition (Plasmodium falciparum [1]): 91%
Inhibition (Plasmodium falciparum [2]): 13%
Inhibition (HepG2): 10%

O=S(=O)(c1c(Cl)cccc1Cl)N1CCCCC(c2ccc(C(F)(F)F)cc2)=N1
Inhibition (Plasmodium falciparum [1]): 99%
Inhibition (Plasmodium falciparum [2]): 98%
Inhibition (HepG2): 11%

C(=NN=c1cc(-c2ccccc2)[nH]c2ccccc12)c1cccnc1
Inhibition (Plasmodium falciparum [1]): 87%
Inhibition (Plasmodium falciparum [2]): 13%
Inhibition (HepG2): 23%

Cc1cccc(-c2nc(Nc3ccncc3)c3ccc([N+](=O)[O-])cc3n2)n1
Inhibition (Plasmodium falciparum [1]): 87%
Inhibition (Plasmodium falciparum [2]): 13%
Inhibition (HepG2): 0%

CNC(=O)c1cnc(Nc2ccc(N3CCN(C)CC3)c(C)c2)nc1NC.Cl
Inhibition (Plasmodium falciparum [1]): 97%
Inhibition (Plasmodium falciparum [2]): 38%
Inhibition (HepG2): 19%

Br.N=C1N=C(N)NC2(CCCCC2)N1OCCCOc1cccc2ccccc12
Inhibition (Plasmodium falciparum [1]): 95%
Inhibition (Plasmodium falciparum [2]): 96%
Inhibition (HepG2): 67%

Reference: ChEMBL document CHEMBL1157539, “Thousands of chemical starting points for antimalarial lead identification” (Nature, 2010)
